Source: PubChem BioAssay
UBC9 SUMO inh – inhibitors of in vitro SUMOylation cascade, primary screen, biochemical, HTRF, uHTS; SUMO-conjugating enzyme UBC9 (Homo sapiens), P63279; HTRF SUMOylation assay, SAE1/SAE2 + UBC9; inhibition, % at 35 µM; 290,000 tested, 0.36% active; in the data active means inhibition above about 50%, passing the limit was not always enough; inconclusive means no clear call, values can overlap the other calls
Target sequence (P63279 whole entry, looked up): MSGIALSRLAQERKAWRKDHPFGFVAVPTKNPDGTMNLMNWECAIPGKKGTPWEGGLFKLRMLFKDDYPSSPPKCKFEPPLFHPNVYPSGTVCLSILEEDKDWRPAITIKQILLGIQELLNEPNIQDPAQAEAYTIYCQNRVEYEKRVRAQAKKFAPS
ALR H2O2 inh – inhibitors of human ALR sulfhydryl oxidase, primary screen, biochemical, H2O2 detection, HRP-luminol luminescence, single point; FAD-linked sulfhydryl oxidase ALR (Homo sapiens), P55789; purified ALR, DTT oxidation; inhibition, % (no concentration beside the values); 290,000 tested, 3.8% active; AID 485317, 2010;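 active means mean replicate inhibition above about 79%, with every replicate also reaching it, limit read from the data; inconclusive means only one of the two criteria met; inactive means mean below limit and not every replicate reaching it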
Target sequence (P55789 whole entry, looked up): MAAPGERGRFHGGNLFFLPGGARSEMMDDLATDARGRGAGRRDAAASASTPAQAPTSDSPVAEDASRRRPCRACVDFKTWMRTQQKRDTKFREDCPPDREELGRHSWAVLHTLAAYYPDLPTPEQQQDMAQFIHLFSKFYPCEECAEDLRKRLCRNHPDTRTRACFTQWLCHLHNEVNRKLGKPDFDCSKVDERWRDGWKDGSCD
PABP1 MLLE inh – inhibitors of PABP1 MLLE–PAM2 peptide binding, primary screen, biochemical, fluorescence polarization, FITC-PAM2, GST-MLLE; Polyadenylate-binding protein 1 (Homo sapiens), P11940; inhibition, % at 20 µM; 360,000 tested, 0.36% active; in the data active means inhibition above about 35%, passing the limit was not always enough;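 further: plate controls were DMSO wells with GST-MLLE for no effect and wells lacking GST-MLLE protein for full effect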
Efflux pump inh – inhibitors of Candida efflux pumps in yeast, primary screen, S. cerevisiae, Nile Red, multiplex | AID 485275, 2010 | 330,000 tested, 0.44% active | S. cerevisiae Candida pump triplex | inhibition, % at 10 µM;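 active means plate passing quality check with inhibition over a set limit, or well fluorescence over plate mean plus 4 SD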;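 further: Nile Red retained in pooled yeast measured as flow cytometry median fluorescence; 0% = buffer negative control and 100% = Enniatin B positive control; higher means more Nile Red kept so more efflux inhibition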
eIF4H FP inh – human eIF4H binding inhibitors, primary screen, translation initiation inhibitor project, biochemical, uHTS, fluorescence polarization; Eukaryotic translation initiation factor 4H (Homo sapiens), Q15056; eIF4H fluorescence polarization binding assay; AID 2012, 2009; inhibition, % at 35 µM; 290,000 tested, 0.94% active;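 further: calls also rest on retests at 20 µM and on dose response follow-up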
PABP FP inh – PABP poly(A) RNA binding inhibitors, primary screen, biochemical, fluorescence polarization, uHTS. Polyadenylate-binding protein 1 (Homo sapiens), P11940. inhibition, % at 35 µM. 290,000 tested, 1% active;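 further: calls also rest on retests at 20 µM and on dose response follow-up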
An asterisk follows results filed as active; ? = inconclusive; . = no result given. Only some compounds are listed: those with a hit (about 4.7% of all), similar ones and a draw of the others. Unless noted, how the calls were made is not given here.

SMILES | UBC9 SUMO inh | ALR H2O2 inh | PABP1 MLLE inh | Efflux pump inh | eIF4H FP inh | PABP FP inh
COc1cccc(CNC(=O)CCS(=O)(=O)c2ccccc2Cl)c1 | . | -11 | 1 | 0 | . | .
COc1ccc(NC(=O)/C(C#N)=C\c2ccc(Br)o2)cc1 | 19 | . | -9 | 0 | 80* | 49*
CCCCCCN1CC(O)=C(c2nc3ccccc3[nH]2)C1=N | 14 | 5 | 8 | 0 | -7 | -13
CCCCC#Cc1cncc(C(=O)N/N=C/c2ccccc2)c1 | 7 | -4 | 18 | 0 | -8 | -5
COc1ccc(CNC(=O)CSc2nnc(-c3ccc(NC(C)=O)cc3)n2C)cc1 | 16 | -11 | -7 | 0 | -4 | 1
Cn1ccnc1SCC(=O)c1cc2ccccc2o1 | 13 | -2 | -69 | 0 | 27 | 86
O=C(c1cccc(C(F)(F)F)c1)C1CCCN(Cc2cccn2-c2ccccn2)C1 (stereo not given) | -1 | 12 | 1 | 0 | -2 | 2
COc1cc2c(cc1NC(=S)NC(=O)/C=C/c1ccco1)oc1ccccc12 | 52* | 7 | -1 | 0 | 76 | -16
O=C1C[C@@H](c2ccccc2)Oc2cc(O)cc(O)c21 | . | 7 | 6 | 0 | . | .
COc1cc(C2Nc3cccc4cccc(c34)N2)cc(OC)c1OC(C)=O | 24 | -9 | 21 | 0 | 89* | 57*
COc1cccc(/C=C2\C(=O)C(=O)c3ccccc32)c1 | 43 | 100* | 38* | 0 | -2 | 10
COc1ccc2oc(=O)c(C(=O)NCC3CCCO3)cc2c1 (stereo not given) | 52* | -19 | 3 | 0 | -6 | 8
Cc1cc(=O)[nH]c(SCc2cccc3ccccc23)n1 | -2 | 98* | -2 | 0 | 3 | 1
CCCS(=O)(=O)Nc1c(C(=O)O)[nH]c2ccc(OC)cc12 | 20 | ? | 7 | 0 | -5 | 5
COc1ccc(Cl)cc1NC(=O)CN(C)C(=O)/C=C/c1ccco1 | . | . | 1 | 0 | . | .
O=[N+]([O-])c1cccc(C(=Nc2cccc(Cl)c2)NO)c1 | -7 | 41 | 3 | 0 | 70* | 14*
Cc1cn(C2CCCCO2)c(=O)[nH]c1=O (stereo not given) | . | . | 5 | . | . | .
O=C(N/N=C/c1ccco1)c1cccc(NC(=O)c2cccc(Cl)c2)c1 | -3 | -7 | -12 | 0 | -12 | 0
COc1ccc(NC2c3ccccc3C(=O)N2Cc2ccco2)cc1OC (stereo not given) | 2 | 100* | -1 | 0 | -3 | -6
COC(=O)c1cc2sc(Cl)cc2n1Cc1nc(-c2cccc(C)c2)oc1C | -7 | . | . | . | 4 | -4
Cc1noc(NS(=O)(=O)c2ccc(NC(=O)c3ccoc3C)cc2)c1C | -5 | 12 | 13 | 0 | 16 | 12
CSc1nnc2n(-c3ccccc3)c(=O)c3c4c(sc3n12)CCC4 | 7 | 2 | -36 | 0 | 5 | 8
O=C(COc1ccc(Br)cc1)N(Cc1ccco1)C1CCS(=O)(=O)C1 (stereo not given) | 7 | -26 | -12 | 0 | -9 | -3
O=S(c1ccc2ccccc2c1)c1cnns1 (stereo not given) | 14 | 99* | -5 | 0 | -9 | -12
Oc1ccc(/C=N/NC(=S)N2CCOCC2)cc1 | 5 | 99* | 2 | 0 | 7 | -2
SMILES | UBC9 SUMO inh | ALR H2O2 inh | PABP1 MLLE inh | Efflux pump inh | eIF4H FP inh | PABP FP inh
OCC[C@@H]1NCc2cc(CO)cc(-c3ccccc3)c21 | . | . | -16 | . | . | .
COc1ccc(NC(=S)NCc2ccc(F)cc2)c(OC)c1 | 0 | 99* | -45 | 0 | -5 | -14
O=C(NCc1ccccc1)c1ccc(S(=O)(=O)NCc2ccco2)cc1 | 10 | 36 | 13 | 0 | -9 | -1
Cc1ccc(NC(=S)N2CCOCC2)cc1 | -3 | -1 | -17 | 0 | 7 | 8
Cc1ccc(N2C(=O)c3sc4nnc(C)c(=O)n4c3C2=O)cc1 | 13 | 98* | 4 | -1 | 10 | -6
COc1cccc(-c2noc(Cn3nc(C)c([N+](=O)[O-])c3C)n2)c1 | 13 | 92* | 24 | 0 | 2 | 6
